Screening data (PubChem)
GLP1R ag: agonists of human GLP-1 receptor | P43220 | HEK293 GLP-1R CRE-luciferase, luminescence, 4-6 h; cells express a hypersensitive GLP-1R form | Potency, µM (doses to about 45.6 µM), for the others: at the highest dose activation, most hits filed as activators | actives 0.007% (n = 380,000); note: % of control where 0% means no effect
PTHR1 agonist: activates the human parathyroid hormone receptor PTHR1. Q03431. HEK293 GP2 PTHR1 cells, GloSensor cAMP luminescence, 1 h. Potency, µM (highest dose often 115 µM), inactives show top-dose activation, hits mostly activators. actives 0.075% (n = 410,000); note: nearly all actives have a fitted effect of over 55% in size
Target sequence (Q03431 whole entry, looked up): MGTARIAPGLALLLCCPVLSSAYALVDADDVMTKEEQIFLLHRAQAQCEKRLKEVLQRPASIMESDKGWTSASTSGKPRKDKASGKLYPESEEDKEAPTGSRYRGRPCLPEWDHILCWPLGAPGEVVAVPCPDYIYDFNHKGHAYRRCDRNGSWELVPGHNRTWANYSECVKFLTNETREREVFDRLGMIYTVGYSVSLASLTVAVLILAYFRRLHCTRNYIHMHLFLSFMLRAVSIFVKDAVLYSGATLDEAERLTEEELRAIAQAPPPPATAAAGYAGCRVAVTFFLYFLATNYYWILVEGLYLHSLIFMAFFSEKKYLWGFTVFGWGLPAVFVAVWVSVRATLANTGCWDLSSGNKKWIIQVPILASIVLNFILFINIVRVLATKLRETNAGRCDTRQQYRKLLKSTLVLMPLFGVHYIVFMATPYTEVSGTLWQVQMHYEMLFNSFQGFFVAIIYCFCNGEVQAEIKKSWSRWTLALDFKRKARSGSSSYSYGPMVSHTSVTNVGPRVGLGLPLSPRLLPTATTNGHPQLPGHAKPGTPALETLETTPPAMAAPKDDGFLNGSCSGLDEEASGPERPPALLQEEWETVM
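HEK-293-derived GP2 cells expressing PTHR1 and a GloSensor cAMP reporter, 3,000/well, plated overnight, given luciferin plus IBMX (each 0.5 mM as added) for 1 h at 37 °C, then compound for 1 h at 37 °C. Luminescence was read after 15 min at room temperature.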
GLP1R inv ag: acts as inverse agonist at human GLP-1 receptor | Potency, µM (top dose mostly 38.3 µM), without a hit: top-dose activity change, negative = inhibition, usual class: inhibitors | actives 1.6% (n = 410,000) | HEK293 GLP-1R CRE-luciferase, luminescence, 24 h; GLP-1R form is constitutively active; note: % is set by controls: 0 for no effect and ±100 for the full control effect; nearly all actives have a fitted effect of over 55% in size
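Assay principle: reduced luminescence from a cAMP-responsive reporter in HEK293 cells co-expressing a constitutively active GLP-1R. Conditions: 24 hr compound incubation, 37 deg C, 5% CO2.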
HEK293 tox: cytotoxicity in counter-screen for GLP-1R inverse agonists; Potency, µM (titrated, usually from 38.3 µM), for the others: at the highest dose activity change, negative = inhibition, hits mostly inhibitors; actives 0.13% (n = 410,000); HEK293 cAMP-luciferase reporter cells, luminescence, 24 h;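 note: loss of luciferase light is scored as toxicity; % is set by controls: 0 for no effect and ±100 for the full control effect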
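To flag toxic compounds, the library was rerun on cells for 24 hr at 37 deg C and 5% CO2. Viability-linked luminescence was captured 12 min after adding luciferase detection reagent.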
* hit, by the source's call; i = inactive; u = inconclusive; x = no result given; [ ] = remark or other dose. A selection: hits, their analogues and other compounds. The true share with any hit is near 1.7%. Calls come from the whole dose curve; as a rule, active = well fitted curve in the direction sought with a large enough effect; inconclusive = small, poorly fitted or top-dose-only effect, or another doubt; inactive = no such curve, though single readings can be large; an effect the other way counts as inactive or inconclusive. Potency is the fitted concentration of half-maximal effect.

SMILES | GLP1R ag | PTHR1 agonist | GLP1R inv ag | HEK293 tox
COC(=O)c1ccc(C23CC4(C2)[C@H](CN(C)[C@@H]4c2ccccc2)C3c2ccc(C(F)(F)F)cc2)cc1 (some centres not stated) | -4% | -23% | 10µM* | -10%
CC(C(O)c1ccccc1)N(C)CCOC(c1ccccc1)c1ccccc1 (configuration not stated) | 10% | x | x | x
CCCCOc1nnc(-c2ccc(OCC)cc2)c2ccccc12 | x | -11% | -18% | -5%
O=C(Cc1ccc(Br)cc1)Nc1ccccc1Sc1ccccc1 | -1% | i | 10µM* | -1%
CCOC(=O)CNc1ncc([N+](=O)[O-])cc1C#N | 0% | i | 25% | -4%
Cc1ccc(N2C(=O)CSC23C(=O)N(CC(=O)NCc2ccccc2)c2ccccc23)cc1 (configuration not stated) | -3% | 30% | -26% | 1%
CCCCOC(=O)C1CN(c2ccccc2)N=C1C(=O)OCC (configuration not stated) | 1% | -14% | 10µM* | 13%
CC1=C(C(=O)OC2CCCC2)C(c2c(F)cccc2Cl)CC(=O)N1 (configuration not stated) | -7% | -27% | 11% | 2%
CC(=O)O[C@H]1CC[C@@]2(C)C(=CCC3C2CC[C@]2(C)C(c4cccnc4)=CCC32)C1 (some centres not stated) | -4% | x | x | x
COc1cccc(-c2cn3nc4c(nc3n2)CCCC4)c1 | -34% | -14%[57.5 µM] | 2.5µM* | 295%
O=C(/C=C/c1ccc(O)c(O)c1)c1ccccc1O | 12% | -12% | 16% | u
COc1ccc(C(=O)NC(=S)Nc2ccc(CN3CCOCC3)cc2)cc1Br | -8% | -38% | 13µM* | u
CSc1ncnc2c1ncn2CCCNC1CCN(Cc2ccccc2)CC1 | -3% | -11% | u | -10%
N=C(N)c1ccc(OCCCOc2ccc(C(=N)N)cc2Br)c(Br)c1 | -1% | x | x | x
O=C(CCC(=O)N/N=C/c1ccco1)N/N=C/c1ccco1 | 0% | i | 1% | 2%
CCO/C=N/Nc1nc(C(F)(F)F)nc2c1cnn2Cc1ccccc1 | 5% | -34% | u | -5%
NC(N)=N/N=C(\N=Nc1ccccc1)c1cccc2cccnc12 | -2% | 8% | -10% | -32%
COc1cccc(NC(=O)C2(C)CCN2CCc2ccccc2)c1 (configuration not stated) | 5% | -13% | 11µM* | 0%
CN1C(=O)[C@H]2[C@@H](c3ccc(C(F)(F)F)cc3)N[C@]3(CCCN(Cc4ccc(Cl)cc4)C3=O)[C@H]2C1=O | 0% | -22% | 11µM* | -32%
CCOc1ccc(N(C)S(=O)(=O)c2cc(-c3cc(C)no3)ccc2CC)cc1 | -4% | -22% | 8.9µM* | 3%
Cc1cc(Nc2ccccc2)nc(NCc2ccccc2)n1 | 15% | i | 8.9µM* | u
CC(=O)n1cc(N(C(=O)CCl)c2ccc(C)cc2)c2ccccc21 | -1% | -37% | 4.5µM* | u
COc1ccc2sc(N(CCCN(C)C)C(=O)c3ccc(C(=O)c4ccccc4)cc3)nc2c1 | -2% | u | 7.1µM* | u
CCNc1nc(NC(C)C)nc(SCCOC(=O)c2ccccc2)n1 | u | -43% | 10µM* | 1%
COc1ccc(NC(=O)CC2C(=O)N(Cc3cccs3)C(=S)N2C(C)C)cc1 (configuration not stated) | 10% | -3% | u | -6%
SMILES | GLP1R ag | PTHR1 agonist | GLP1R inv ag | HEK293 tox
Cc1ccc(NC(=O)CSCc2cnn(-c3ccccc3)c2-n2cccc2)c(Cl)c1 | x | -41% | 10µM* | 22%
CC(=O)c1ccc(NC(=O)COCc2cc(-c3ccc(F)cc3)on2)cc1 | x | -36% | 3% | 1%
COc1ccccc1OCC(=O)N1CCN(c2ccccc2OC)CC1 | 23% | -8%[57.5 µM] | -1% | 3%
O=S(=O)(c1cccs1)N1CN(Cc2ccco2)c2nc3ccccc3nc21 | 23% | i | 1.8µM* | -16%
Cc1ccc(-n2nc3c(=O)n(CCCC(=O)NCc4cccc(Cl)c4)nc(C)c3c2C)cc1 | 9% | -92% | 11µM* | 5%
Cc1cc(C)n(-c2nc(NCC(C)O)c3c4c(sc3n2)CCCC4)n1 (configuration not stated) | 17% | -14% | 2.8µM* | -17%
CCCc1nc2ccccc2n1CC(O)COc1ccc(C(=O)OC)cc1 (configuration not stated) | x | -44% | -3% | -3%
Cc1cccc(C)c1NC(=O)CCSCCc1ccccn1 | x | i | 19% | -1%
Cc1ccccc1OCC(O)CN(Cc1ccccc1O)C1CCCCC1 (configuration not stated) | 4% | i | 11µM* | u
Cc1cccc(NNC(=S)Nc2ccccc2)c1 | -1% | i | 5.6µM* | u
Cc1oc(-c2cccc(Br)c2)nc1CSc1nc2ncccc2[nH]1 | x | -7% | 6% | 8%
COc1ccccc1CN1CN(S(=O)(=O)c2ccccc2)c2nc3ccccc3nc21 | 9% | 19% | 2.8µM* | -25%
COC(CNC(=O)CNC(=S)N(Cc1ccccc1)Cc1cccs1)OC | 0% | i | -28% | -4%
CCOC(=O)c1c(-c2ccccc2)oc2ccc(NS(=O)(=O)c3ccc(C(C)C)cc3)cc12 | x | -12% | u | -10%
CCCCc1oc2ccc(NS(C)(=O)=O)cc2c1C(=O)c1ccc(OCCCN(CCCC)CCCC)cc1 | -1% | x | x | x
Cc1c(C)n(Cc2ccccc2)c2ccc(C(=O)NCCc3ccccc3Cl)cc12 | x | i | 10µM* | 1%
CCOC(=O)c1cc(N2CCCCC2)nc2ccccc12 | 1% | i | 7.9µM* | 225%
Cc1cccc(CSc2nnc(CCCCCNC(=O)OC(C)(C)C)o2)c1 | 19% | -26% | 7.1µM* | -1%
Cc1ccc(CNC(=O)Cc2ccc(NC(=O)N3CCSc4ncccc43)cc2)cc1 | x | i | -13% | 4%
O=[N+]([O-])CC(c1ccc(F)cc1)c1c[nH]c2ccccc12 (configuration not stated) | 3% | -7% | 7.1µM* | -26%
Cc1ccc(CNC(=O)Cn2ccn(-c3ccc(C)c(C)c3)c(=O)c2=O)cc1 | x | i | -13% | -11%
Cc1nc(Nc2ncc(C(=O)Nc3c(C)cccc3Cl)s2)cc(N2CCN(CCO)CC2)n1 | -2% | x | x | x
CO/N=C1/CC2(CC3CC(C/C=C(/C)CC(C)/C=C\C=C4\COC5C(O)C(C)=CC(C(=O)O3)C45O)O2)OC(/C(C)=C/C(C)C)C1C (configuration not stated) | -4% | x | x | x
Cc1cccc(/C=C/c2onc(C)c2S(=O)(=O)N2CCC(C(=O)N3CCCCCC3)CC2)c1 | -4% | -24% | 2.8µM* | -3%
